Rows were chosen to be rich in hits. Some 2.6% of all compounds tested hit in one or more screens of this group.
HBB splice mod: alters splicing of the hemoglobin beta chain; HBB splicing reporter cell assay, activation; EGFP reporter with mutant IVS2-654 intron; response scale: normalised to 500 nM splice-correcting PNA; Potency, µM (highest dose often 46.1 µM), actives largely listed as activators; actives 0.06% (n = 65,000); AID 925
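HeLa cells stably expressing EGFP interrupted by mutant beta-globin intron 2 (IVS2-654), 500/well in 2% FCS. Treated with compound for 2 days at 37C. Splicing correction scored as total well GFP intensity (488 nm excitation, 500-520 nm emission); 500 nM antisense PNA served as control.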
Ub-GFP proteasome: inhibits proteasome, raising ubiquitin-GFP reporter fluorescence; Ubiquitin-GFP reporter cells, proteasome inhibition, GFP fluorescence; response scale: untreated = 0%, 10 µM MG-132 = 100%; 67,000 tested, under 10 active; Potency, µM (highest dose often 45.9 µM), hits mostly activators; AID 526; active = well fitted activation curve with a large enough effect, not every such curve was filed as active; inconclusive = small, poorly fitted or top-dose-only effect, or another doubt; inactive = no such curve, though single readings can be large or run the other way
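GFP accumulation read-out: laser plate cytometry counting ubiquitin(G76V)-GFP-expressing U2OS cells after 4 hr compound exposure at 37 °C. Titrations spanned 46 uM to 2.9 nM; 0% = basal, 100% = 10 uM MG-132; concentration-response curves fitted.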
FLuc inh: inhibitors of firefly luciferase. P08659. purified firefly luciferase, luminescence, 8 min. Potency, µM (doses to about 57.1 µM), usual class: inhibitors. actives 2.2% (n = 72,000). AID 411; note: nearly all actives have a fitted effect of over 40% in size
Target sequence (P08659 whole entry, looked up): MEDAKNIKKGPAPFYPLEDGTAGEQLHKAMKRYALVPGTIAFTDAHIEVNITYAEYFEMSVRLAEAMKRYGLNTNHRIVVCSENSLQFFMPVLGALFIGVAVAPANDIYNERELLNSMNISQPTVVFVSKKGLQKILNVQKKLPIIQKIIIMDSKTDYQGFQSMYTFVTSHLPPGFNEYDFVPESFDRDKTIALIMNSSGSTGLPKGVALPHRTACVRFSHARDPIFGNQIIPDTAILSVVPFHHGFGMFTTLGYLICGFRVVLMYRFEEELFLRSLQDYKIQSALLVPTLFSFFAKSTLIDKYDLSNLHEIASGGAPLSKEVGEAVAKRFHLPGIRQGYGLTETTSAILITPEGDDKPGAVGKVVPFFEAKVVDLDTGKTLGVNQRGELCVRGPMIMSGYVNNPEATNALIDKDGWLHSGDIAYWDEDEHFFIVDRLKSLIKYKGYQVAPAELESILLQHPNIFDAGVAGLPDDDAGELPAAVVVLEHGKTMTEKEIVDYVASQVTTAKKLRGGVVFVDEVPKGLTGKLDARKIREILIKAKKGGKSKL
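qHTS concentration-response profiling: light output of P. pyralis luciferase with luciferin and 10 uM ATP, imidazole buffer pH 7.2. Read by luminescence after 8-min room-temperature incubation.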
Bst PK mod: pyruvate kinase (B. stearothermophilus) modulation | Potency, µM | AID 361 | actives 1.2% (n = 51,000) | purified pyruvate kinase, luminescence ATP production; ribose 5-phosphate activator present at AC10; in the data active = potency below about 11 µM; inconclusive = mostly about 12 µM to 25 µM;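 the screen sought inhibitors and activators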
Epigenetic mod: epigenetic GFP locus derepression in mouse cells. mouse C127i GFP locus derepression, cytometry, 30 h. Potency, µM (titrated, usually from 46.1 µM). actives 0.09% (n = 68,000)
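Murine C127i mammary cells carrying a silenced, stably integrated CMV-driven GFP reporter were treated with compound for 30 hours at 37 C. After PBS washes, GFP-positive cells were counted by laser-scanning microplate cytometry.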
Hits are given with their value; n = inactive; u = inconclusive; x = no result shown; ! = not active in a repeat; [ ] = remark or other dose. Unless noted, calls come from the whole dose curve; as a rule, active = well fitted curve in the direction sought with a large enough effect; inconclusive = small, poorly fitted or top-dose-only effect, or another doubt; inactive = no such curve, though single readings can be large; an effect the other way counts as inactive or inconclusive.

SMILES	HBB splice mod	Ub-GFP proteasome	FLuc inh	Bst PK mod	Epigenetic mod
COC(=O)c1ccc(-c2cc(C(=O)O)c3cc4c(cc3n2)OCCO4)cc1	n	n	3.2µM	u	n
COCCn1c(C)cc(C(=O)CSc2nc(C)cc(C)c2C#N)c1C	n	n	n	n	n
Cc1ccc(C)c(-c2nc3cc(N)ccc3o2)c1	n	n	n	x	n
COCc1cc(=O)n2c(-c3ccccc3OC)n[nH]c2n1	n	n	n	n	n
CC(=O)c1cccc(NC(=O)c2cc(C(C)C)on2)c1	n	n	16µM	x	n
O=C(Nc1ccc2nc(-c3ccco3)[nH]c2c1)c1ccco1	x	n	13µM	10	n
Cc1cc(C)c(C)c(OCc2nc(-c3cccnc3)no2)c1	n	n	n	n	n
O=C1c2ccccc2NC(c2ccc3c(c2)OCCO3)N1c1ccc2c(c1)OCCO2 (centres undefined)	n[1.84 µM]	n	20µM	x	n
O=C(Nc1ccc2nc3n(c(=O)c2c1)CCCCC3)c1ccccn1	n	n	12.6µM	x	n
O=C(c1cc(-c2ccc(Cl)cc2)on1)N1CCOCC1	n	n	12.6µM	x	n
COc1cccc(-c2nccc(NCc3ccc(OC)cc3OC)n2)c1	n	n	n[2.29 µM]	x	n[9.22 µM]
O=S1(=O)C=C(Sc2nc3ccccc3s2)c2ccccc21	n	n	12.6µM	n	n
COC(=O)c1sccc1NC(=O)c1ccc2c(c1)OCO2	n	n	n	x	n
O=C(CN1C(=O)CCC1=O)Nc1nc(-c2nc3ccccc3s2)cs1	n	n	13µM	x	x
CC(C)c1cc(C(=O)Nc2cc(Cl)ccc2O)no1	n	n	16µM	x	n
O=C(Nc1nc(-c2ccc3c(c2)OCO3)cs1)C1CC1	n	n	13µM	x	x
CC(C)(C)n1ncc2c(=O)n(CC(=O)NCc3ccc(F)cc3)cnc21	n	n	20µM	x	n
CNC(=O)c1cc2ccccc2o1	x	x	n	n	n
COc1cccc(-c2cc(C(=O)N3CCCCC3C)no2)c1 (centres undefined)	n	n	20µM	x	n
CCN(C(=O)Cc1cccs1)c1nnc(-c2cc(OC)c(OC)c(OC)c2)s1	x	n	n	n	n
COc1ccc(NC(=O)c2cc3ccccn3n2)cc1	n	n	6.31µM	x	n
CC(C)(C)Nc1ncnc2c1cnn2-c1ccccc1	n	n	5.01µM	x	x
CCOC(=O)Nc1ccc(Oc2ccccc2)cc1	n	n	n	x	n
CN1CCN(C(=O)c2cc(-c3ccccc3)on2)CC1	n	n	n	n	n
c1ccc(-c2nc(-c3ccncc3)no2)cc1	n	n	n	n	n
SMILES	HBB splice mod	Ub-GFP proteasome	FLuc inh	Bst PK mod	Epigenetic mod
Cn1ccc2cc3c(cc21)CCN3C(=O)Nc1cccnc1	n	n	25.1µM!	x	n
CC(=O)c1c(C)n(C)c2ccc(OC(=O)c3ccco3)cc12	x	n	n	8.4	n
COCc1cc(=O)n2c(-c3ccc(C)cc3)n[nH]c2n1	n	n	12.6µM	x	x
C=CCOC(=O)C(C(C)=O)C(NC(=O)OC)c1cccs1 (centres undefined)	n[9.22 µM]	x	x	x	x
CCCCC#CC1C=CC(Oc2cc(OC)c(OC)c(OC)c2)C(COC(=O)OCC)O1 (centres undefined)	n[9.22 µM]	x	x	x	x
O=C(CSc1nnc(SCc2ccc(Cl)cc2)s1)N1CCN(C(=O)c2ccco2)CC1	n	n	4µM	x	n
CCOC(=O)c1ccc(NC(=O)N2CCN(c3ccccn3)CC2)cc1	n	n	n	n	n
COc1ccc(COC(=O)N/N=C2/C[C@@H](O)[C@@H](O)[C@@H]3[C@@H]4C(=O)N(C5CCCCC5)C(=O)[C@H]4CC[C@@H]23)cc1	n[9.22 µM]	x	n[11.4 µM]	x	x
O=C(CS(=O)(=O)Cc1ccccc1)Nc1nc2c(s1)CCCC2	n	n	n	n	n
Clc1ccccc1-c1nc(-c2ccccc2)n[nH]1	n	n	15.8µM	n	n
COCCn1c(C)cc(C(=O)CSc2ncn[nH]2)c1C	n	n	n	n	n
O=C(Cn1cnnn1)OCC(=O)c1ccc(Cl)s1	12.6µM	n	n	n	n
Nc1nc(-c2ccc3c(c2)OCCO3)cs1	n	n	25µM	n	n
